For 13 molecules, Potency results are on record in PubChem BioAssay (Tox21).

Activity calls are given as the source filed them. Unless noted, calls come from the whole dose curve; as a rule, active = well fitted curve in the direction sought with a large enough effect in the repeat runs; inconclusive = weak or mixed curves; inactive = no such curve, though single readings can be large; an effect the other way counts as inactive or inconclusive. Non-standard residues stand in square brackets, D forms with d. Residues, ends and D or L forms follow the SMILES beside them. Orn = NCCC[C@H](N)C(=O)O

A short description of assay [1]: qHTS assay for identifying genotoxic compounds that show differential cytotoxicity against isogenic chicken DT40 cell lines with known DNA damage response pathways - wild type cell line (AID 743012). Note: nearly all actives have a fitted effect of over 60% in size. Note: potency is the fitted concentration of half-maximal effect. The method in brief: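 Viability of DNA repair-proficient chicken DT40 cells was assessed by CellTiter-Glo luminescence following 40 h compound exposure at 37 C/5% CO2.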

The nature of assay [2]: qHTS assay for identifying genotoxic compounds that show differential cytotoxicity against isogenic chicken DT40 cell lines with known DNA damage response pathways - Rev3 mutant cell line (AID 743014; note: nearly all actives have a fitted effect of over 55% in size; note: potency is the fitted concentration of half-maximal effect). (qHTS replaces the single test concentration by a dilution series.)
Assay [3] is described as follows: qHTS assay for identifying genotoxic compounds that show differential cytotoxicity against isogenic chicken DT40 cell lines with known DNA damage response pathways - Rad54/Ku70 mutant cell line (AID 743015). Note: nearly all actives have a fitted effect of over 60% in size. Note: potency is the fitted concentration of half-maximal effect.
A short description of assay [4]: qHTS assay to identify small molecule antagonists of the androgen receptor (AR) signaling pathway - cell viability counter screen (AID 743033; note: nearly all actives have a fitted effect of over 45% in size; note: potency is the fitted concentration of half-maximal effect).
Assay [5] can be described thus: qHTS assay to identify small molecule antagonists of the androgen receptor (AR) signaling pathway using the MDA cell line - cell viability counter screen (AID 743041; note: nearly all actives have a fitted effect of over 45% in size; note: potency is the fitted concentration of half-maximal effect). The gist of the method: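 Viability read by CellTiter-Fluor fluorescence in the same wells as the antagonist screen, added after 15.5 h of a 16 h, 37C exposure. Human breast carcinoma MDA-kb2 AR-luc cells, compounds co-dosed with agonist R1881.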

Assay [6] is described as follows: qHTS assay to identify small molecule antagonists of the estrogen receptor alpha (ER-alpha) signaling pathway - cell viability counter screen (AID 743074; calls by dose curve;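 note: HEK293 cells carrying ER-alpha-UAS-bla reporter stimulated with 17beta-estradiol; nearly all actives have a fitted effect of over 45% in size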; note: potency is the fitted concentration of half-maximal effect).
Assay [7] in a line: qHTS assay to identify small molecule antagonists of the estrogen receptor alpha (ER-alpha) signaling pathway using the BG1 cell line - cell viability counter screen (AID 743081).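 Note: compound given together with 17beta-estradiol as the ER stimulus; series mostly up to about 70 µM; nearly all actives have a fitted effect of over 45% in size.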
Assay [8] concerns the target Androgen receptor (Homo sapiens) (UniProt P10275). The assay can be described thus: qHTS assay to identify small molecule antagonists of the androgen receptor (AR) signaling pathway (AID 743035; active = well fitted inhibition curve with a large enough effect in the signal ratio in the repeat runs, not every such curve was filed as active; inconclusive = weak or mixed curves, or effect the other way; inactive = no such curve, though single readings can be large or run the other way; the % refers to the signal ratio; note: potency is the fitted concentration of half-maximal effect). The method in brief: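 Reporter HEK293 cells were exposed to compounds and R1881 overnight (16 h, 37C); beta-lactamase activity was then quantified by FRET fluorescence.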
The target is the same in assay [9]. The assay can be described thus: qHTS assay to identify small molecule agonists of the androgen receptor (AR) signaling pathway (AID 743036; active = well fitted activation curve with a large enough effect in the signal ratio in the repeat runs, with a control signal flat, not every such curve was filed as active; inconclusive = weak or mixed curves, or effect the other way; inactive = no such curve, though single readings can be large or run the other way; the % refers to the signal ratio; note: potency is the fitted concentration of half-maximal effect). The method in brief:
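Agonist activity was scored by beta-lactamase reporter fluorescence in stably transfected HEK293 cells exposed to compounds for 16 h at 37C and 5% CO2. Substrate loading took 2 h at room temperature.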

For assay [10] the target is unchanged. As to the kind of experiment: qHTS assay to identify small molecule agonists of the androgen receptor (AR) signaling pathway using the MDA cell line (AID 743040; note: nearly all actives have a fitted effect of over 20% in size). The method in brief:
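Luciferase agonist assay: 16 h compound exposure at 37C without CO2 in MDA-kb2 AR-luc cells, whose MMTV promoter responds to both AR and GR. Luminescence measured after 30 min room-temperature incubation with ONE-Glo.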

The nature of assay [11]: qHTS assay to identify small molecule antagonists of the thyroid receptor (TR) signaling pathway - cell viability counter screen (AID 743064). Note: nearly all actives have a fitted effect of over 50% in size. Note: potency is the fitted concentration of half-maximal effect. The method in brief:
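Same-well viability check: GH3.TRE-Luc cells stimulated with 1 nM T3 alongside test compound for 23.5 h, followed by CellTiter-Fluor fluorescence.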

Assay [12] in a line: qHTS assay to identify small molecule antagonists of the thyroid receptor (TR) signaling pathway (AID 743065). Note: nearly all actives have a fitted effect of over 55% in size. Note: potency is the fitted concentration of half-maximal effect. The gist of the method:
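Antagonism measured as loss of luciferase signal in GH3 cells stably carrying a TRE-luciferase reporter, co-treated with compound and T3 (1 nM final) for 23.5 h at 37 C. Viability was read in the same well by CellTiter-Fluor.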

A further assay addresses Aromatase (Homo sapiens) (UniProt P11511). The assay can be described thus: qHTS assay to identify aromatase inhibitors (AID 743083). Note: nearly all actives have a fitted effect of over 55% in size. Note: potency is the fitted concentration of half-maximal effect.
For assay [13], the target named is Androgen receptor (Homo sapiens) (UniProt P10275). The assay can be described thus: qHTS assay to identify small molecule antagonists of the androgen receptor (AR) signaling pathway using the MDA cell line (AID 743042; note: nearly all actives have a fitted effect of over 55% in size; note: potency is the fitted concentration of half-maximal effect). The gist of the method:
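Antagonist mode: compounds plus R1881 agonist added to MDA-kb2 AR-luc cells, incubated 16 h at 37C. Luciferase reporter luminescence quantified, with multiplexed CellTiter-Fluor readout for cell viability.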

Assay [14] has as its target Estrogen receptor (Homo sapiens) (UniProt P03372). As to the kind of experiment: qHTS assay to identify small molecule antagonists of the estrogen receptor alpha (ER-alpha) signaling pathway (AID 743069; active = well fitted curve in the direction sought with a large enough effect in the signal ratio in the repeat runs, not every such curve was filed as active; inconclusive = weak or mixed curves, or effect the other way; inactive = no such curve, though single readings can be large or run the other way; the % refers to the signal ratio; note: potency is the fitted concentration of half-maximal effect). The gist of the method:
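Antagonist mode: compounds in DMSO were co-added with 17beta-estradiol to ER-alpha-bla HEK293 cells (2% charcoal-stripped serum) and left 18 h at 37C. Reporter inhibition was measured as FRET fluorescence after 2 h LiveBLAzer substrate at room temperature.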

The target is the same in assay [15]. The assay can be described thus: qHTS assay to identify small molecule agonists of the estrogen receptor alpha (ER-alpha) signaling pathway (AID 743075; calls by dose curve;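 note: HEK293 GripTite cells with ER-alpha and UAS-driven beta-lactamase reporter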; note: potency is the fitted concentration of half-maximal effect).
Assay [16] in a line: qHTS assay to identify small molecule antagonists of the estrogen receptor alpha (ER-alpha) signaling pathway using the BG1 cell line (AID 743080; calls by dose curve;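 note: BG1 cells stimulated with 17beta-estradiol alongside compound; nearly all actives have a fitted effect of over 25% in size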; note: potency is the fitted concentration of half-maximal effect). The gist of the method: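 Readout is ONE-Glo luminescence, taken 30 min at room temperature after reagent addition, preceded by a CellTiter-Fluor viability read; BG1-Luc-4E2 cells had received compound and 17beta-estradiol for 21.5 h at 37 C.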

Assay [17] has as its system thyroid hormone receptor (rat, GH3 cells). As to the kind of experiment: qHTS assay to identify small molecule agonists of the thyroid receptor (TR) signaling pathway (AID 743066; calls by dose curve).
The target in assay [18] is Estrogen receptor (Homo sapiens) (UniProt P03372). As to the kind of experiment: qHTS assay to identify small molecule agonists of the estrogen receptor alpha (ER-alpha) signaling pathway using the BG1 cell line (AID 743079). Note: nearly all actives have a fitted effect of over 20% in size.
Estrogen receptor (Homo sapiens), sequence (P03372 whole entry, looked up): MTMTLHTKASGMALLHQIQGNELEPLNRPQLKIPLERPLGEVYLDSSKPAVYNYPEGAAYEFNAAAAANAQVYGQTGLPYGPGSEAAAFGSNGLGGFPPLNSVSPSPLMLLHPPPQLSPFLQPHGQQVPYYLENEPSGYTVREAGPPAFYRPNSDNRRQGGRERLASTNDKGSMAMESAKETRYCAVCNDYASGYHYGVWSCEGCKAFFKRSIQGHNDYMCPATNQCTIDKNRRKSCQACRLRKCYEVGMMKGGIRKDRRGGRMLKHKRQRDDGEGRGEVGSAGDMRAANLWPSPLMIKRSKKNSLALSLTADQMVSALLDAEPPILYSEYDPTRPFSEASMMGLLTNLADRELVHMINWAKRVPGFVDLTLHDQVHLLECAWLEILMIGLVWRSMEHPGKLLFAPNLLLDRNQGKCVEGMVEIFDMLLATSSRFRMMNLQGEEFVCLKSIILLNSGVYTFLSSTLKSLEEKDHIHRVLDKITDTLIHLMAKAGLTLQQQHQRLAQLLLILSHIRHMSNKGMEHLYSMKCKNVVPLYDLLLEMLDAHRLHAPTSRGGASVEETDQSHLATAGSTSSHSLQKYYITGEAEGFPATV

Aromatase (Homo sapiens), sequence (P11511 whole entry, looked up): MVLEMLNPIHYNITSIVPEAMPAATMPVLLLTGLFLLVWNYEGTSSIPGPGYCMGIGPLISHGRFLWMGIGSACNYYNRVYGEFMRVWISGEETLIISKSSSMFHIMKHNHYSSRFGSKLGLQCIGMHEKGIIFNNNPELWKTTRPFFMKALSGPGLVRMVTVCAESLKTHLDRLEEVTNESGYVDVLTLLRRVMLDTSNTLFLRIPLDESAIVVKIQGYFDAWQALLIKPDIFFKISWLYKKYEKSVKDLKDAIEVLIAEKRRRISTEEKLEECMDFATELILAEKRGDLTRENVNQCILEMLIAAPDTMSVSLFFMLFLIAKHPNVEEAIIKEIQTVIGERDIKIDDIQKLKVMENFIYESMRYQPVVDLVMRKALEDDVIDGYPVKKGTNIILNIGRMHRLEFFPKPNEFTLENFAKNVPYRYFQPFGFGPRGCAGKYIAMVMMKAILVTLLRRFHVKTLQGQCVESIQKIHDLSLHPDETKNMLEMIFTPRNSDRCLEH
Androgen receptor (Homo sapiens), sequence (P10275 whole entry, looked up): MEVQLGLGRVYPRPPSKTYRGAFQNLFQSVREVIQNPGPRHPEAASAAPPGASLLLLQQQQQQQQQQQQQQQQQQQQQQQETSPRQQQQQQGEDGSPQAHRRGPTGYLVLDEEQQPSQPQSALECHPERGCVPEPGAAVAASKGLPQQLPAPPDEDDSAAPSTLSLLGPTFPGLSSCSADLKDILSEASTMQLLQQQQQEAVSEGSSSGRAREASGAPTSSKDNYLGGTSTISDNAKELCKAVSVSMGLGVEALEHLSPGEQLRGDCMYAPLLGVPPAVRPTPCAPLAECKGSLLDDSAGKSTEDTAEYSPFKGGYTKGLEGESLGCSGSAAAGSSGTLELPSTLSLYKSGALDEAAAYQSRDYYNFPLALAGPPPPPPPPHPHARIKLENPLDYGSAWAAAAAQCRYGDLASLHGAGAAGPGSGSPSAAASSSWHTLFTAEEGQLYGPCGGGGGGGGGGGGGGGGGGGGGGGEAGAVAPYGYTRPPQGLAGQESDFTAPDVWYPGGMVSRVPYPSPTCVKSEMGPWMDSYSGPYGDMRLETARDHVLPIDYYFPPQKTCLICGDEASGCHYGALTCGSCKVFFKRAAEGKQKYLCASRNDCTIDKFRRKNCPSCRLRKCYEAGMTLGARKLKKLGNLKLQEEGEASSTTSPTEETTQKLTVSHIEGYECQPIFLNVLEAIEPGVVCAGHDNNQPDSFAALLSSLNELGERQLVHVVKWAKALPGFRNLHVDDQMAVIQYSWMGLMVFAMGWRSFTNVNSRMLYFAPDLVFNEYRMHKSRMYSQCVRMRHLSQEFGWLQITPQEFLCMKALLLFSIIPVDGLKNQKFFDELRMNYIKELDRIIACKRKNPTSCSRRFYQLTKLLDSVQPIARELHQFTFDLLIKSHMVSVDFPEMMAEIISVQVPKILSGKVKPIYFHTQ

In the case of `CCCn1c(=O)[nH]c(=O)c2[nH]cnc21`, the Potency result in assay [1], in assay [2], in assay [3], in assay [4], in [5] and in [6] was “inactive” throughout. Also, the Potency entry in assay [7] was “inactive”.
Take `COc1cc(NS(C)(=O)=O)ccc1Nc1c2ccccc2nc2ccccc12`: the Potency in assay [1] is 0.0596 µM (active); in [2] it was 0.0668 µM (active); in assay [3], 0.0084 µM (active); in assay [8], 0.601 µM (active); in assay [9] it was 10.7 µM (active); in [11], 0.188 µM (active). Further, the Potency in [12] was 0.596 µM (active); with Aromatase (Homo sapiens), 26.6 µM (active). In addition, the Potency entry in assay [10], in assay [5] and in assay [6] was “inactive” throughout.
`C=CCc1cc(S(=O)(=O)c2ccc(O)c(CC=C)c2)ccc1O`: the Potency is 30.6 µM (active) in [1]; 68.6 µM (active) in assay [2]; 54.5 µM (active) in [3]; 38.9 µM (active) in assay [8]; 61.1 µM (active) in assay [13]; 24.3 µM (active) in assay [12]. In addition, the Potency in assay [14] is 34.7 µM [inconclusive] (active); in [16], 61.1 µM (active); with Aromatase (Homo sapiens), 54.5 µM (active). Besides, the Potency entry in [9], in assay [10], in [6], in assay [15] and in assay [7] was “inactive” throughout.
Consider `CC(C)C[C@@H]1NC(=O)[C@H](CCCN)NC(=O)[C@H](C(C)C)NC(=O)[C@@H]2CCCN2C(=O)[C@@H](Cc2ccccc2)NC(=O)[C@H](CC(C)C)NC(=O)[C@H](CCCN)NC(=O)[C@H](C(C)C)NC(=O)[C@@H]2CCCN2C(=O)[C@@H](Cc2ccccc2)NC1=O` (cyclo(V[Orn]L[dF]PV[Orn]L[dF]P)), for which the Potency in assay [1] was 0.376 µM (active); in [2], 0.075 µM (active); in assay [3] it was 0.0944 µM (active); in assay [4], 2.68 µM (active); in assay [5], 1.97 µM (active); in [11] it was 2.11 µM (active). For the same molecule, the results for the Potency (in assay [12]; in [6]; with Aromatase (Homo sapiens)) were 0.841 µM (active), 10.7 µM (active) and 1.88 µM (active), respectively. Besides, the Potency entry in assay [15] was “inactive”.
Turning to `O=C(Nc1ccccc1)c1cc(Cl)ccc1O`, the Potency in assay [1] was 13.7 µM (active); in assay [2] it was 9.69 µM (active); in [3] it was 9.69 µM (active); in [4], 11 µM (active); in [11], 10.9 µM (active); in assay [12], 5.45 µM (active). The Potency with Aromatase (Homo sapiens) was 27.3 µM (active). Also, the Potency result in assay [17] is “inactive”.
With `CO/N=C(\C(=O)N[C@@H]1C(=O)N2C(C(=O)O)=C(COC(C)=O)CS[C@H]12)c1csc(N)n1` (stereo in doubt), the Potency result in assay [1], in [2], in assay [3], in [4], in assay [5] and in assay [11] was “inactive” each time. Also, the Potency result in [12], in [17], in assay [6] and in assay [7] was “inactive” each time.
`CC(Cc1ccc(O)c(O)c1)C(C)Cc1ccc(O)c(O)c1` (stereo unspecified): the Potency is 13.7 µM (active) in assay [1]; 30.6 µM (active) in [2]; 15.4 µM (active) in assay [3]; 13.7 µM (active) in assay [11]; 7.7 µM (active) in assay [12]; 54.9 µM [inconclusive] (active) in [14]. Further, the Potency in assay [15] was 0.0174 µM [inconclusive] (active). Further, the Potency result (in assay [4]; in assay [5]; in assay [17]; in [16]; in assay [7]; in the assay with Aromatase (Homo sapiens)) was “inactive” in each case.
As to `CS(=O)(=O)c1ccc([C@@H](O)[C@@H](COC(=O)CN)NC(=O)C(Cl)Cl)cc1`, the results for the Potency in [1], in [2] and in [3] were 5.96 µM (active), 6.68 µM (active) and 7.5 µM (active), respectively. The Potency result in assay [4], in assay [5], in assay [11], in assay [12], in [17] and in assay [14] was “inactive” throughout. Further, the Potency result (in assay [6]; in assay [15]; in assay [18]; in assay [16]; in assay [7]; in the assay with Aromatase (Homo sapiens)) was “inactive” in each case.
Take `CC(C)(O/N=C(\C(=O)N[C@@H]1C(=O)N2C(C(=O)[O-])=C(C[n+]3ccccc3)CS[C@H]12)c1csc(N)n1)C(=O)O`: the Potency result in assay [1], in [2], in assay [3], in [4], in assay [5] and in [11] was “inactive” in each case. The Potency entry in assay [17], in [14], in assay [15], in [18], in [16] and in assay [7] was “inactive” throughout. The Potency entry with Aromatase (Homo sapiens) is “inactive”.
Regarding `COc1ccc(/C=C/C(=O)O)cc1`, the Potency result in assay [1], in assay [2], in assay [3], in assay [4], in assay [9] and in assay [10] was “inactive” throughout. For the same molecule, the Potency result in assay [5], in assay [13], in [11], in assay [12], in assay [17] and in [14] was “inactive” in each case. Besides, the Potency result (in [6]; in assay [15]; in assay [18]; in assay [16]; in assay [7]; in the assay with Aromatase (Homo sapiens)) was “inactive” throughout.
For the molecule `O=C(CCCN1CCN2CCCC2C1)c1ccc(F)cc1` (stereo unspecified), the Potency in assay [1] is 11.9 µM (active); in assay [2], 2.11 µM (active); in assay [3], 8.41 µM (active). For the same molecule, the Potency result in assay [4], in assay [5], in assay [11], in assay [12], in assay [17] and in assay [14] was “inactive” throughout. The Potency result (in [6]; in assay [15]; in assay [18]; in assay [16]; in [7]; with Aromatase (Homo sapiens)) was “inactive” in each case.
For `O=P(O)(O)CP(=O)(O)O`, the Potency entry in assay [1], in assay [3], in assay [9], in assay [10], in assay [5] and in assay [13] was “inactive” in each case. For the same molecule, the Potency entry in [12], in [17], in [14], in [6], in [15] and in assay [18] was “inactive” each time. In addition, the Potency entry (in [16]; in [7]; with Aromatase (Homo sapiens)) was “inactive” throughout.
For the molecule `CN1CC[C@H](c2c(O)cc(O)c3c(=O)cc(-c4ccccc4Cl)oc23)[C@H](O)C1`, the Potency in [2] was 0.15 µM (active); in [3], 0.15 µM (active); in assay [13] it was 0.106 µM (active); in [12] it was 0.15 µM (active); with Aromatase (Homo sapiens), 0.211 µM (active). Besides, the Potency result in assay [10] and in assay [5] was “inactive” in each case.
